Experimental data: the supplement of paper PMC3484114
± gives the standard deviation.

tested on: OVCAR-3-derived ovarian cancer stem-like cells (spheroids); experiment: cell growth relative to untreated control; higher = more growth (less inhibition); conditions: 2.29 µM; 96 h
Method in brief: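 Percent growth was calculated against untreated wells once blanks were subtracted and Grubbs outliers removed. The cells were OVCAR-3 spheroid-derived stem-like cells, trypsinized and plated at 50,000 cells/mL in stem cell medium on ultra-low attachment 96-well plates for a 24 h preincubation. They were then exposed to compounds at 2.29 uM for 96 h at 37°C, 5% CO2, in 4 replicate wells, and viability was measured by TOX8 resazurin fluorescence (ex 560/em 590 nm) after 4 h.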

Row | Structure (SMILES) | cell growth [%]
1 | CCCNC1=C(C)C(=O)C2=C(C1=O)[C@H](COC(N)=O)[C@]1(OC)[C@@H]3N[C@@H]3CN21 | 60.4 ± 24
2 | CC12C(=O)OC(=O)C1(C)C1CCC2O1 (stereo unspecified) | 91 ± 14
3 | CC12CCC3C(CCC4CC(OC(=O)Cc5ccc(N(CCCl)CCCl)cc5)CCC43C)C1CCC(=O)N2 (stereo unspecified) | 52.8 ± 15
4 | CC(=O)[O][Hg][c]1c(C)c(C)c(C)c(C)c1C | 94.5 ± 28
5 | CC(C)(O)C=CC(=O)C(C)(O)C1C(O)CC2(C)C3CC=C4C(C=C(O)C(=O)C4(C)C)C3(C)C(=O)CC12C (stereo unspecified) | 28.1 ± 6.1
6 | COc1ccc(C2C=C(c3ccc4c(c3)OCO4)Oc3c2c(=O)oc2ccccc32)cc1OC (stereo unspecified) | 56.4 ± 40
7 | C1CN1c1nc(N2CC2)nc(N2CC2)n1 | 129 ± 82
8 | C[C@@H]1CC[C@@]2(OC1)O[C@H]1CC3[C@@H]4CC=C5C[C@@H](O[C@@H]6O[C@H](CO)[C@@H](O[C@@H]7O[C@@H](C)[C@H](O[C@@H]8O[C@@H](C)[C@H](O)[C@@H](O)[C@@H]8O)[C@@H](O)[C@H]7O)[C@H](O)[C@H]6O[C@@H]6O[C@@H](C)C(O)[C@@H](O)[C@H]6O)CC[C@]5(C)[C@H]4CC[C@]3(C)[C@H]1[C@@H]2C (stereo partly specified) | 8.03 ± 3.1
9 | CCC(=O)OC1CCn2c1nc1c2C(=O)C(C)=C(N2CC2)C1=O (stereo unspecified) | 130 ± 34
10 | O=[Se](O)O.[Na+] | 112 ± 29
11 | CO[C@@H](/C(C)=C/C=C/C(C)=C/c1coc(C)n1)[C@@H](C)[C@@H]1C[C@H](O)[C@@]2(C)O[C@@H]2/C=C/[C@@H](C)[C@H]2C[C@H](CC(=O)O2)C[C@@H]2O[C@H]2C(=O)O1 | 40.6 ± 7.4
12 | COc1ccc(NC2=NCCO2)c2c1CCCC2 | 98.5 ± 10
13 | O=[N+]([O-])[O-].O=[N+]([O-])[O-].O=[N+]([O-])[O-].[Ga+3] | 120 ± 11
14 | Cc1cc(N(CCCl)CCCl)ccc1/C=N/NC(=O)Cc1cc(=O)oc2cc(O)ccc12 | 113 ± 53
15 | C[Si](C)(CN)CN.[Cl][Pt][Cl] | 137 ± 53
16 | CCC[CH2][Pb]([Cl])([CH2]CCC)[CH2]CCC | 5.1 ± 5.5

Row | Structure (SMILES) | cell growth [%]
17 | CCC[CH2][Sn]1([CH2]CCC)[S]CC[N]1S(=O)(=O)c1ccc(C)cc1 | 36.9 ± 13
18 | [O-][Cl+3]([O-])([O-])[O-].c1ccc(-c2csc3c4ccccc4c4ccccc4[n+]23)cc1 | 45.5 ± 12
19 | CC(=O)[O][Sn]([CH2]c1ccccc1)([CH2]c1ccccc1)[CH2]c1ccccc1 | 112 ± 25
20 | C[C@@H]1CCOC(=O)/C=C/C=C\C(=O)O[C@@H]2C[C@H]3O[C@@H]4[C@@H]5O[C@]5(C)[C@H](O)C[C@]4(COC(=O)[C@H]1O)[C@]2(C)[C@@]31CO1 | 13.4 ± 5.4
21 | O=c1[nH]c2ccccc2n1C1CCN(CCCC(c2ccc(F)cc2)c2ccc(F)cc2)CC1 | 90.6 ± 41
22 | COC1CC(O[C@H]2CC[C@]3(C=O)[C@H]4CC[C@]5(C)[C@@H](C6=CC(=O)OC6)CC[C@]5(O)[C@@H]4CC[C@]3(O)C2)OC(C)C1O (stereo partly specified) | 52.2 ± 16
23 | Cc1cc(N(CCOS(C)(=O)=O)CCOS(C)(=O)=O)ccc1C=Nc1ccc(-c2csc(-c3ccccc3)n2)c(Cl)c1 | 97.7 ± 47
24 | CC(/C=N/N=C(N)N)=N\N=C(N)N | 70.6 ± 16
25 | COC(=O)[C@@]12OC[C@]34[C@H]([C@@H](O)[C@@H]1O)[C@@]1(C)CC(=O)C(O)=C(C)[C@@H]1C[C@H]3OC(=O)[C@H](OC(=O)/C=C(\C)C(C)C)[C@@H]24 | 6.1 ± 4.4
26 | CC[C@@]1(O)C[C@H](O[C@H]2C[C@H](N(C)C)[C@H](O[C@H]3C[C@@H]4O[C@H]5CC(=O)[C@H](C)O[C@H]5O[C@@H]4[C@H](C)O3)[C@H](C)O2)c2c(cc3c(c2O)C(=O)c2c(O)ccc(O)c2C3=O)[C@H]1C(=O)OC | 11 ± 3.4
27 | COc1cc2c(cc1O)N=CC1CCC(O)N1C2=O (stereo unspecified) | 93.8 ± 20
28 | CCCCCn1cc2c3c(cccc31)C1C=C(C)CN(C)[C@@H]1C2.Cc1ccc(C(=O)OC(C(=O)O)C(OC(=O)c2ccc(C)cc2)C(=O)O)cc1 (stereo unspecified) | 78.9 ± 11
29 | CC1=CC(O)C(O)C2(C)C1CC1OC(=O)C(O)C3C(C)C(O)C4(O)OCC13C42 (stereo unspecified) | 128 ± 36
30 | CC(C)(Br)C(=O)C(Br)Br | 88.9 ± 28
31 | CC(O)CCC(=O)c1ccoc1 (stereo unspecified) | 99 ± 17
